Experimental data: PubChem BioAssay (NCI)
This is part of a sample that, as a whole, favours compounds with a hit. Of some 83,000 tested, about 20% had one in any assay.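 Method: cells in 96-well plates; compound added at one concentration; 48 h incubation; percent growth measured; values under 10 scored active.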 Active and inactive are the calls of the source.

Experiments:
Experiment in all cases: NCI-60 one-dose screen, 48 h (100 = growth as untreated, 0 = no growth, -100 = all killed)
Conditions in all cases: 10 µM unless noted
[1] = system: SR leukemia
[2] = system: RPMI-8226 leukemia
[3] = system: OVCAR-8 ovarian
[4] = system: OVCAR-5 ovarian
[5] = system: OVCAR-4 ovarian
[6] = system: SK-OV-3 ovarian
[7] = system: IGROV1 ovarian
[8] = system: OVCAR-3 ovarian
[9] = system: HS 578T breast
[10] = system: NCI/ADR-RES ovarian
[11] = system: T-47D breast
[12] = system: BT-549 breast
[13] = system: MDA-MB-435 melanoma
[14] = system: SW-620 colon
[15] = system: MCF7 breast
[16] = system: HCT-116 colon
[17] = system: HCC-2998 colon
[18] = system: KM12 colon

Measured: growth

O=C1/C(=C/c2ccc(Br)cc2)C=C(c2ccccc2)N1CCc1ccccc1
active: [5] -17.1%
inactive: [1] 58.6% | [2] 101% | [3] 17.7% | [4] 66% | [6] 15.4% | [7] 41.9% | [8] 42.1% | [9] 22.8% | [10] 27.8% | [11] 50.5% | [12] 74.5% | [13] 63.2% | [14] 70.2% | [15] 55.2% | [16] 22.7% | [17] 70.1% | [18] 87.9%

CCN(CC)CCN1CC(O)=C(c2nc(-c3ccc(Cl)cc3)cs2)C1=N
active: [1] -4.58% | [13] -62.4% | [14] -56.2% | [16] 1.48% | [17] -70.7%
inactive: [2] 13.6% | [3] 44.6% | [4] 66.4% | [5] 84.6% | [6] 101% | [7] 40.8% | [8] 80.5% | [9] 47.2% | [10] 69.4% | [11] 17.2% | [12] 49.9% | [15] 10.1% | [18] 33.7%

O=C(Nc1ccccc1Cl)Oc1ccc(-c2ccccc2)cc1
inactive: [1] 133% | [2] 94.2% | [3] 103% | [4] 98.9% | [5] 103% | [6] 121% | [7] 108% | [8] 150% | [9] 180% | [10] 101% | [11] 106% | [12] 113% | [13] 101% | [14] 112% | [15] 110% | [16] 110% | [17] 119% | [18] 120%

O=C(/C=C/c1ccco1)c1ccc(Nc2nc(Nc3ccc(F)cc3)nc(Nc3ccc(Cl)cc3)n2)cc1
active: [1] 0.269%
inactive: [2] 23.6% | [3] 87.9% | [4] 64.9% | [5] 78.4% | [6] 95.4% | [7] 61.7% | [8] 75% | [9] 81.5% | [10] 67.3% | [11] 46.6% | [12] 78.7% | [13] 88.5% | [14] 84.4% | [15] 33.4% | [16] 62.5% | [17] 54.8% | [18] 65.2%

COC(=O)[C@H](CSC)N(C)C(=O)[C@@H]1CSSC[C@@H](NC(=O)c2nc3ccccc3cc2O)C(=O)NCC(=O)N1C
inactive: [1] 28.6% | [2] 85.2% | [3] 90.2% | [4] 128% | [5] 103% | [6] 91.6% | [7] 95.8% | [8] 58.2% | [9] 90.9% | [10] 104% | [11] 33.8% | [12] 111% | [13] 70% | [14] 74.2% | [15] 79.4% | [16] 71.7% | [17] 98.8% | [18] 50.6%

N#C/C(=C/C=C/c1cccc(Cl)c1)S(=O)c1ccccc1 (stereo unspecified)
active: [1] 1.43% | [2] -13.4% | [3] -2.48% | [4] -45.1% | [5] -52.9% | [7] -25.7% | [8] -86.1% | [10] 7.8% | [11] -47.2% | [12] -69.3% | [13] -35.4% | [14] -58.9% | [15] -52.5% | [16] -86.3% | [17] -88.7% | [18] -47.7%
inactive: [6] 19.6% | [9] 11.6%

CC/C=C/C/C=C/C/C=C/C/C=C/C/C=C/C/C=C/CCC(=O)Nc1ccn([C@@H]2O[C@H](CO)[C@@H](O)C2(F)F)c(=O)n1
inactive: [1] 18.5% | [2] 28.1% | [3] 10% | [4] 50.1% | [5] 73.8% | [6] 22% | [7] 57.5% | [8] 53.4% | [9] 76.1% | [10] 14.1% | [11] 28.9% | [12] 29.8% | [13] 36.9% | [14] 30.8% | [15] 14.3% | [16] 12.1% | [17] 55.1% | [18] 43.5%

CCN1CCN(c2nc(C)cc(NCc3cc(Nc4ccnc5cc(Cl)ccc45)ccc3F)n2)CC1
inactive: [3] 17.4% | [4] 17.8% | [5] 26.1% | [6] 31.5% | [7] 15.8% | [8] 10.5% | [10] 24.6% | [12] 36.1% | [14] 11.5% | [18] 26.9%
active: [1] -18.8% | [2] -31.1% | [9] 9.27% | [11] -24.3% | [13] -88.4% | [15] 1.98% | [16] 2.33% | [17] -34.9%

Clc1cccc(Cl)c1/C=C/c1cc(/C=C/c2c(Cl)cccc2Cl)[nH]n1
inactive: [1] 24.7% | [2] 21.8% | [3] 31.1% | [4] 33.4% | [5] 54.6% | [6] 44.4% | [7] 48% | [9] 45.5% | [11] 57% | [12] 30.7% | [14] 18.2% | [15] 20.9% | [16] 15.5% | [17] 35.1% | [18] 24.9%
active: [8] -16.5% | [10] 4.02% | [13] -50%

CCN1CCN(c2cc(C)nc(NCc3cc(Nc4ccnc5cc(Cl)ccc45)ccc3F)n2)CC1
active: [1] -18.4% | [11] -17.7% | [15] 6.99%
inactive: [2] 74.4% | [3] 69.6% | [4] 56% | [5] 50.5% | [6] 87.5% | [7] 59.1% | [8] 101% | [9] 71.4% | [10] 82.8% | [12] 98.6% | [13] 50.7% | [14] 40.8% | [16] 11.8% | [17] 28% | [18] 82.7%

O=c1cc(C2NNC(=S)N2)c2ccc3ccccc3c2o1 (stereo unspecified)
inactive: [1] 97.8% | [2] 74.8% | [3] 97.4% | [4] 109% | [5] 101% | [6] 97.2% | [7] 76.8% | [8] 106% | [9] 71% | [10] 101% | [11] 73.1% | [12] 94% | [13] 102% | [14] 92.2% | [15] 86.9% | [16] 95.4% | [17] 113% | [18] 100%

NC(=N\N=C/c1ccccc1[N+](=O)[O-])/C(N)=N\N=C/c1ccccc1[N+](=O)[O-]
inactive: [1] 107% | [2] 88.2% | [3] 109% | [4] 109% | [5] 111% | [6] 102% | [7] 136% | [8] 116% | [9] 100% | [10] 114% | [11] 104% | [12] 116% | [13] 101% | [14] 105% | [15] 105% | [16] 108% | [17] 108% | [18] 104%

O=C(NCCNc1cc(-c2cn(-c3ccccc3)nc2-c2cccc(O)c2)ccn1)Nc1ccccc1
active: [1] 2.22%
inactive: [2] 60.1% | [3] 74.3% | [4] 92.4% | [5] 70.1% | [6] 65.1% | [7] 67% | [8] 82.3% | [9] 50.5% | [10] 75.4% | [11] 45.9% | [12] 52.9% | [13] 93% | [14] 84.5% | [15] 78.4% | [16] 53.2% | [17] 92.5% | [18] 89.2%

Cc1nc2c(c(N3CCCc4ccccc43)n1)CCC2
active: [1] 2.73% | [6] 5.28% | [8] -41.2% | [10] 9.25% | [12] -12.1% | [13] 1.15% | [16] -17% | [18] 0.58%
inactive: [2] 11.2% | [3] 11% | [4] 48.3% | [5] 42.4% | [7] 24.5% | [9] 23% | [11] 45.3% | [14] 22.5% | [15] 14.6% | [17] 18.3%

NS(=O)(=O)c1cnccc1Sc1ccncc1S(N)(=O)=O
active: [7] 6.71%
inactive: [1] 92.2% | [2] 86.2% | [3] 96% | [4] 101% | [5] 118% | [6] 95.6% | [8] 103% | [9] 94.5% | [10] 98.9% | [11] 57% | [12] 96.4% | [13] 106% | [14] 113% | [15] 88.9% | [16] 106% | [17] 85.8% | [18] 108%

COc1ccc(-c2csc(C3=C(O)CN(CCCN4CCCC4=O)C3=N)n2)cc1OC
inactive: [1] 77.1% | [2] 85.5% | [3] 94.6% | [4] 94.2% | [5] 116% | [6] 109% | [7] 63.9% | [8] 99.4% | [9] 92.9% | [10] 100% | [11] 86.5% | [12] 100% | [13] 116% | [14] 103% | [15] 109% | [16] 88.7% | [17] 98.3% | [18] 104%

CNC(=O)NCC1OC(n2cnc3c(NC(=O)Nc4ccccc4)ncnc32)C(O[Si](C)(C)C(C)(C)C)C1CC(=O)N(C)OC (stereo unspecified)
inactive: [3] 20.4% | [4] 44.1% | [5] 19% | [6] 40.7% | [10] 54.4% | [12] 25.5% | [14] 23.7% | [16] 16.8% | [18] 17.2%
active: [1] -56% | [2] -75.4% | [7] -36.6% | [8] 7.61% | [9] 3.64% | [11] -34% | [13] 7.75% | [15] 3.29% | [17] -13.4%
